Results as given in PubChem BioAssay AID1159580 (chemical genetic matrix, 2015).
About 2,000 (36%) of roughly 5,500 compounds were called active. Roughly 18% stayed inconclusive and do not appear here. Rule as the data show it: active = normalized growth mostly below about 0.91 (no sharp cut-off); inconclusive = no clear call, values can overlap the other calls; inactive = mostly above about 0.92. Some of the results follow.

Assay: chemical genetic growth profiling, strain panel (AID 1159580);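 also: tested at 20 µM; growth read once vehicle control cultures reached saturation at 30 °C; 1 = growth at the plate median or of vehicle wells; lower values mean less growth of the strain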
Settings: S. cerevisiae deletion strains, growth OD

Measured: normalized growth

CC1=C(/C=C/C(C)=C/C=C/C(C)=C/C(=O)Nc2ccc(O)cc2)C(C)(C)CCC1
inactive: locus YAL013W, strain DEP1, active compounds read low 0.99 | locus YAL040C, strain CLN3, active compounds read low 1.09 | locus YCL061C, strain MRC1 (second series), active compounds read low 0.995 | locus YDR150W, strain NUM1, active compounds read low 1.01 | locus YDR363W, strain ESC2, active compounds read low 0.968 | locus YER002W, strain NOP16, active compounds read low 1.02 | locus YGR078C, strain PAC10, active compounds read low 1.02 | locus YMR263W, strain SAP30, active compounds read low 0.994 | locus YMR307W, strain GAS1, active compounds read low 0.989 | locus YNL128W, strain TEP1, active compounds read low 1.02 | locus YNL175C, strain NOP13, active compounds read low 1.02 | locus YNL197C, strain WHI3, active compounds read low 1.01 | locus YNL224C, strain SQS1, active compounds read low 0.998 | locus YNL322C, strain KRE1, active compounds read low 0.993 | locus YOR083W, strain WHI5 (second series), active compounds read low 0.952
